Drawing on PubChem BioAssay, this text covers composite z-score and z-score for eleven molecules.

The nature of test [1]: binders of probe aFSTL3 on microarray, primary screen, stem cell growth factor project, biochemical, small-molecule microarray, fluorescence 635/667 (AID 1064).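 Note: measures binding of the biotinylated anti-FSTL3 antibody to printed compounds.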 To be noted: higher = more signal.
Test [2] in a line: binders from COS7 lysate, DM2A8 probe, primary screen, torsin A project, cell lysate, small-molecule microarray, fluorescence 635/667 (AID 1065). To be noted: higher = more signal, COS7 lysate expressing mutant human TOR1A.
Test [3] in a line: binders of probe aFGF2 on microarray, primary screen, stem cell growth factor project, biochemical, small-molecule microarray, fluorescence 635/667 (AID 1067).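 Note: measures binding of biotinylated aFGF2 protein to printed compounds on slides; z-score merges feature fluorescence and signal-to-noise across triplicate slides.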 The settings on record: higher = more signal.
Test [4] is described as follows: binders of probe aFGF10 on microarray, primary screen, stem cell growth factor project, biochemical, small-molecule microarray, fluorescence 635/667 (AID 1071).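 Note: score merges 667 nm spot intensity and signal to noise from triplicate slides.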 To be noted: higher = more signal.
In test [5] the target is Neurogenic locus notch homolog protein 2 (Homo sapiens) (UniProt Q04721). Put plainly: Notch2 binders on small-molecule microarrays, primary screen, biochemical, small-molecule microarray, 635 nm fluorescence, stem cell growth factors (AID 1073). To be noted: Notch2 binding, higher = more signal.
Chain of Neurogenic locus notch homolog protein 2 (Homo sapiens) (Q04721 whole entry, looked up, canonical isoform): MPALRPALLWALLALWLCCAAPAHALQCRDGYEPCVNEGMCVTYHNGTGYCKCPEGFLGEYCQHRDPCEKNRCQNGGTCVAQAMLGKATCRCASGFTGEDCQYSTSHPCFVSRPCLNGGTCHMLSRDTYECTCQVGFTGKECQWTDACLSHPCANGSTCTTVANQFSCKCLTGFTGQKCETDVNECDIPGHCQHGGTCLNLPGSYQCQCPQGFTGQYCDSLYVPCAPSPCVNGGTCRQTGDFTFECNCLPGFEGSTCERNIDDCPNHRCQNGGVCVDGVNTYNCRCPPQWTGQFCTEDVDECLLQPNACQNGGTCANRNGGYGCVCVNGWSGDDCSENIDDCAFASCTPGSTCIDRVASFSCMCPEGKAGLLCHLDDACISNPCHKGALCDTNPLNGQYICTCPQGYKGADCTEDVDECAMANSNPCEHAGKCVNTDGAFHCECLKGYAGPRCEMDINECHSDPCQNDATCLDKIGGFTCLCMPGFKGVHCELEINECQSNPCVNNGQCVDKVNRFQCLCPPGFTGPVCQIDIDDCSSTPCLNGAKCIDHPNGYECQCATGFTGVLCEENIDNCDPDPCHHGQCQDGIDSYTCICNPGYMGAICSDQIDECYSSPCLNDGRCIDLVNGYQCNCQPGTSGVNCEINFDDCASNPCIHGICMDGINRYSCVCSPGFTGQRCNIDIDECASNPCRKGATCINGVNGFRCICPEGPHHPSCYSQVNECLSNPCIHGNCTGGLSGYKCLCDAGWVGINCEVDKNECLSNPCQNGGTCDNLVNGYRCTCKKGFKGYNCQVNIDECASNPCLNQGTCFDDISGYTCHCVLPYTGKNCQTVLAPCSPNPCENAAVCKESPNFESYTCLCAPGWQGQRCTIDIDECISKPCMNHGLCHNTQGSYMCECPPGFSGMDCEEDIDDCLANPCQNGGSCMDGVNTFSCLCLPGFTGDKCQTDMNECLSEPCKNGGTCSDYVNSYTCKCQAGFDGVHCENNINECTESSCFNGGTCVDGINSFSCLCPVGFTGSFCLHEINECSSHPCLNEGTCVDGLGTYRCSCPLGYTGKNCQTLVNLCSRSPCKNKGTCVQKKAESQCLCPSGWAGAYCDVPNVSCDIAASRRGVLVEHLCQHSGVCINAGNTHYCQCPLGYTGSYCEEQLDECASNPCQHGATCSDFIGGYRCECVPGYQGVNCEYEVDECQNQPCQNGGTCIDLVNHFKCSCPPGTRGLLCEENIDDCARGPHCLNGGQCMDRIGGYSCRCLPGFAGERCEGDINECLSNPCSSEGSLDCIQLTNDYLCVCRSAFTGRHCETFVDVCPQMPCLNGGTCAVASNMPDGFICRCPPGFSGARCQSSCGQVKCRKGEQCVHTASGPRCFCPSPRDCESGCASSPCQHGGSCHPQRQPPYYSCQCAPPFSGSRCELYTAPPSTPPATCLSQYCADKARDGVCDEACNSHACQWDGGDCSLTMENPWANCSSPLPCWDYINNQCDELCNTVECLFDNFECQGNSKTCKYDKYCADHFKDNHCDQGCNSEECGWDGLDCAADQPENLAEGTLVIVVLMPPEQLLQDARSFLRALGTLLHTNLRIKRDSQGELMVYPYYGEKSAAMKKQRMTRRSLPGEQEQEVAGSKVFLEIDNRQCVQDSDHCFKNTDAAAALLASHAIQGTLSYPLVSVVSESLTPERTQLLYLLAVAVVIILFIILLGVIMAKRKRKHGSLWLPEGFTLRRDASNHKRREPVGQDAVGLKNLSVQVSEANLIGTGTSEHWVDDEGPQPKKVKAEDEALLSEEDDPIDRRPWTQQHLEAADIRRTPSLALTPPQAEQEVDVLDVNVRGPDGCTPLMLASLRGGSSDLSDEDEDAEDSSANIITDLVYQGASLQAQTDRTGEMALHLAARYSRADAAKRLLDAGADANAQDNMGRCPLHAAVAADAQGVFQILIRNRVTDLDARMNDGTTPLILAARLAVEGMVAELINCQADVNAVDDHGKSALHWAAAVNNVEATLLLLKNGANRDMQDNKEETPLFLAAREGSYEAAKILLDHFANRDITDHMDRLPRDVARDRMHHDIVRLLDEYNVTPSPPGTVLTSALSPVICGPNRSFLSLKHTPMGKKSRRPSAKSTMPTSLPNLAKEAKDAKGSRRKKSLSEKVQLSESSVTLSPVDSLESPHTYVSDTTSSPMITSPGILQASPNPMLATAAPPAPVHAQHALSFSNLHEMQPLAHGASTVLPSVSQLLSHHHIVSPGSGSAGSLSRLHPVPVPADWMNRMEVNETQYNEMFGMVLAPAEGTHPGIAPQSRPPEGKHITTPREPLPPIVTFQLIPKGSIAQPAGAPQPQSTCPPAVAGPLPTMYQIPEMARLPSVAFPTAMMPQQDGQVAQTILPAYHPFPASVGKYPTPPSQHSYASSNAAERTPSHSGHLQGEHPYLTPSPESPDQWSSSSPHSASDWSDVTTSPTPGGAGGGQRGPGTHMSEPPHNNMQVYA
Test [6] addresses Pro-neuregulin-1, membrane-bound isoform (Homo sapiens) (UniProt Q02297). Briefly: NRG1 binders on small-molecule microarrays, primary screen, psychiatric disease protein project, biochemical, small-molecule microarray, fluorescence 635/667 (AID 1075).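 Note: score combines 667 nm spot fluorescence with signal to noise.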 To be noted: NRG1 binding, 635 nm fluorescence, higher = more signal.
In test [7] the test system is Neuregulin-1 EGF-like domain. Briefly: binders of neuregulin-1 EGF-like domain, primary screen, biochemical, small-molecule microarray, 635 nm fluorescence (AID 1081).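 Note: binding of the protein to compounds printed on small-molecule microarray slides.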 The settings on record: small-molecule microarray binding, higher = more signal.
Test [8] in a line: FRG1 promoter luciferase signal modulators, primary screen, FRG1 inhibition for FSHD, cell-based, C2C12 myotubes, firefly/Renilla luciferase, luminescence (AID 1084). To be noted: higher = more signal, called active from +8 up or from −8 down.
The nature of test [9]: binders of probe aFST on microarray, primary screen, stem cell growth factor project, biochemical, small-molecule microarray, fluorescence 635/667 (AID 1086).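 Note: score merges 667 nm fluorescence with signal-to-noise of each printed compound spot.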 To be noted: higher = more signal.
Test [10] is described as follows: binders of probe aHhip on microarray, primary screen, stem cell growth factor project, biochemical, small-molecule microarray, fluorescence 635/667 (AID 1087).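 Note: score merges spot fluorescence at 667nm with spot signal to noise ratio.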 To be noted: higher = more signal.

The source made the active and inactive calls.

Chain of Pro-neuregulin-1, membrane-bound isoform (Homo sapiens) (Q02297 whole entry, looked up, the tested form may be a part, canonical isoform): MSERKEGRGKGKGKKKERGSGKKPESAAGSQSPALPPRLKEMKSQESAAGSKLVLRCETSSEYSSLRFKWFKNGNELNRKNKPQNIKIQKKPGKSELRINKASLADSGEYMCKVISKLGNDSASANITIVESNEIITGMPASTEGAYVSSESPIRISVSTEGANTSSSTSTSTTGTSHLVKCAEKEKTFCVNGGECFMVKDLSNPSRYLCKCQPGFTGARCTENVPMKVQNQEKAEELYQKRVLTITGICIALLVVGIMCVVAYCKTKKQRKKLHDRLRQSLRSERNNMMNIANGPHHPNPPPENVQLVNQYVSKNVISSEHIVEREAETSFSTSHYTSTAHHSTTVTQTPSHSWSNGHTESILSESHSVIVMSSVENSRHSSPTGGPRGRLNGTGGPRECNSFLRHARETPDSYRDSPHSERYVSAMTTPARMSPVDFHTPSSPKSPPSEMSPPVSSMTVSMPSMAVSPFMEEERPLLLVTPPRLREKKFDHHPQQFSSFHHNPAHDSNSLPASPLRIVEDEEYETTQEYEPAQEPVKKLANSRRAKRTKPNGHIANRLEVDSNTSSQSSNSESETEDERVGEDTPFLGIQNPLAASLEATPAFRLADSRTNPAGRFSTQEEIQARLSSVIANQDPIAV

With `CC(C)=NOCc1cccc(-c2cc(-c3ccccc3)no2)c1`, the composite z-score in [1] is -0.575; in [2] it was 0.221; in [3], -0.0767; in test [4], 0.717; in [5] it was 0.0486; in [6] it was 0.205. Also, the values for the composite z-score in [7], in [9] and in test [10] were 0.345, 0.376 and 0.0024, respectively. In test [8], the z-score was 0.603 (inactive).

As for `Cc1cc2c(c(=O)o1)[C@H](O)[C@H]1O[C@H]1C2=O`, the composite z-score in [1] was 0.0331; in [2] it was 0.357; in test [3] it was -0.175; in test [4], 0.118; in [5], 0.749; in [6], -0.262. Also, the composite z-score was 0.12 in test [7], -0.0853 in test [9] and -0.0994 in test [10]. Also, the z-score in [8] is -0.924 (inactive).

In the case of `O=C1O[C@@H](c2ccccc2)[C@@H](c2ccccc2)N2[C@@H](c3ccc(O)cc3)[C@]3(C(=O)Nc4ccccc43)[C@@H](C(=O)O)[C@H]12`, the composite z-score in test [1] was -0.149; in test [2] it was 0.227; in test [3], -0.0969; in [4], 0.46; in test [5], 0.0863; in test [6], 1.67. Moreover, the composite z-score in test [7] is 1.08; in test [9], 0.231; in [10], -0.0212. Further, in test [8], the z-score is -1.09 (inactive).

For `O=C1[C@H]2[C@H]3[C@H](O)[C@H](O)CC(=NOCc4ccccc4)[C@H]3CC[C@H]2C(=O)N1c1cccc(Oc2ccccc2)c1`, the composite z-score in test [1] was -0.602; in test [2] it was 0.154; in test [3], -0.052; in [4], 0.919; in [5] it was 0.554; in test [6], 0.391. In addition, the composite z-score in [7] worked out at 1.16; in test [9], 0.4; in test [10] it was 0.0053. Besides, the z-score in test [8] was 0.335 (inactive).

Consider `COc1cccc([C@H]2Oc3ccc(OC)cc3C(=NO[C@H](C)c3cn([C@@H]4COC[C@H]4O)nn3)[C@@H]2O)c1`, for which the composite z-score was -0.183 in test [1]; 0.044 in test [2]; -0.0867 in [3]; -0.246 in test [4]; -0.315 in test [5]; 0.0671 in test [6]. In addition, the results for the composite z-score in [7], in [9] and in test [10] were -0.168, -0.324 and -0.305, respectively. In addition, the z-score in test [8] is 0.253 (inactive).

In the case of `Cc1cc2c(nc1C)CCCN2CC(C)ON=C1[C@H]2CCn3c(=O)n(-c4ccccc4)c(=O)n3[C@H]2[C@H](O)[C@@H]2O[C@H]12` (stereo not given in full), the composite z-score in [1] was -0.335; in test [2], 0.533; in [3], 0.0477; in [4], 0.73; in test [5], 0.36; in test [6] it was 0.0785. Also, the composite z-score in test [7] is 1.1; in test [9], 0.265; in test [10] it was -0.194. The z-score in test [8] is -0.325 (inactive).

Regarding `C=C(/C(=C/C[C@H](OC(=O)c1ccncc1)c1ccc(OCCO)cc1)c1cnc2ccccc2c1)C(C)C`, the composite z-score is -0.185 in test [1]; 0.727 in [2]; -0.047 in [3]; 1.09 in test [4]; 1.29 in test [5]; 0.7 in test [6]. Further, the composite z-score in test [7] is 1.13; in test [9], 0.552; in test [10] it was -0.0296. For the same molecule, the z-score in test [8] was 1.66 (inactive).

Turning to `CCOC(=O)[C@H](CC(C)C)NC(=O)CCC1CC(OC(=O)NCc2cccc3ccccc23)CC2(CCCC(COC(=O)NCCc3ccccc3OC)O2)O1` (stereo not given in full), the composite z-score in test [1] is -0.414; in test [2], 0.301; in test [3] it was -0.108; in test [4], 0.433; in test [5], 1.14; in [6], 0.174. The composite z-score was 0.882 in test [7], 0.402 in [9] and -0.134 in test [10]. For the same molecule, the z-score in test [8] was 0.0171 (inactive).

Turning to `COCCCNC(=O)[C@@]1(Sc2ccc(C)cc2)CC(=O)N(Cc2ccccc2)[C@@H]1c1ccc(CO)cc1I`, the composite z-score in test [1] is 0.438; in test [2] it was 0.258; in test [3] it was 0.193; in test [4], -0.134; in test [5], -0.895; in test [6] it was 1.38. The figures for the composite z-score in [7], in test [9] and in test [10] were -0.118, 0.458 and 0.0327, respectively. The z-score in [8] was -0.646 (inactive).

Turning to `CC(=O)C[C@H](O)[C@@H](NC(=O)OC(C)(C)C)C(C)C`, the composite z-score in test [1] is -0.475; in [2] it was -0.627; in test [3], -0.129; in test [4], -0.328; in [5], -0.453; in test [6], -0.759. Besides, the composite z-score in [7] is -0.996; in test [9], -0.126; in test [10], -0.0668. For the same molecule, the z-score in [8] is 0.178 (inactive).

On to `CCOC(=O)CCN1C(=O)[C@H]2[C@H]3[C@H](O)C=CC(=O)[C@@H]3CC[C@H]2C1=O`, for which the composite z-score in test [1] was -0.619; in test [2], 0.153; in test [3], -0.108; in test [4], 0.408; in [5] it was 0.25; in test [6], 0.262. Also, the composite z-score in test [7] was -0.0122; in test [9], -0.0371; in test [10], -0.374. The z-score in test [8] was -0.451 (inactive).
